The full list was thinned out, with hits kept by preference.
S aureus helic – S. aureus DNA helicase inhibition | inhibition, % (concentration not given with the values) | 120,000 tested, 0.05% active | purified S. aureus helicase, fluorescence unwinding assay; in the data active means inhibition above about 25%, passing the limit was not always enough;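 further: 0% = mean of negative control wells and 100% = mean of positive control wells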
HCMV NEC inh – inhibitors of HCMV UL50-UL53 nuclear egress complex interaction | inhibition, % (test concentration not listed) | 190,000 tested, 0.15% active | HTRF UL50-UL53 interaction, normalized percent inhibition; in the data active means inhibition above about 27%, passing the limit was not always enough
Sa growth 42C – S. aureus growth inhibition. S. aureus RN4220 growth, OD600, 20 h, 42 °C; stronger effect = lower value. 170,000 tested, 0.53% active. AID 720641. relative growth, % (test concentration not listed);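 active means relative growth at most 50% at the other temperature and 20+ points below 30 °C, or under 10% at both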
Numbers without * were called inactive; / = no result shown.

SMILES	S aureus helic	HCMV NEC inh	Sa growth 42C
CCc1ccc(Nc2c3c(nc4ccccc24)CCC3)cc1	18	/	6.7*
O=c1c2c(-c3ccccc3)csc2nc2c3ccccc3c(NCC3CCCO3)nn12 (centres undefined)	/	-13	/
O=c1ccc(=O)n(CNc2nccs2)[nH]1	8	-11	103
O=C(Nc1nnc(-c2cccs2)o1)c1ccccc1	-19	3	/
CN(C)c1ccc2nc3ccc(=[N+](C)C)cc-3sc2c1	/	-113	52
CCCSC(=S)c1c(C)[nH]n(-c2ccc(C)cc2)c1=O	/	11	123
O=c1cc(Nc2cccc(O)c2)c2ccccc2o1	-5	7	84
Cc1ccc2oc(-c3ccccc3)cc(=NCCN(C)C)c2c1	37	/	112
Nc1nc(=S)nc(Cc2ccc3c(c2)CCC3)[nH]1	-27	0	45*
O=C(O)c1ccc(NC(=O)c2ccc3c(c2)C(=O)N(Cc2ccco2)C3=O)cc1	4	-49	115
O=C(CSC1=Nc2ccccc2N=C(c2ccccn2)C1)NCc1ccccc1Cl	/	-35	/
CC(C)=CCCC12CCC(CO)(CO1)C(C)C2 (centres undefined)	-2	-11	90
CO[C@@]1(NC(=O)Cc2cccs2)C(=O)N2C(C(=O)O)=C(COC(N)=O)CS[C@@H]21	/	-2	-1.0*
CCc1ccc(NC(=O)CNc2ccc(C#N)cc2)cc1	7	6	102
Cc1n[nH]c(C)c1CCCOc1ccccc1	-2	/	8.3*
COc1ccc(OC(=O)c2cc(-c3ccc4c(c3)OCCO4)on2)cc1	/	18	97
Cc1cc(C)nc(NS(=O)(=O)c2ccc(NC(=O)CSc3nc4c(cc3C#N)CCCCC4)cc2)n1	/	28*	/
CN(C)c1ccc(N=Cc2cccn2C)cc1	-1	-49	9.7*
CN1C(=O)CSc2ccc(NC(=O)Nc3cccnc3)cc21	19	35*	85
Cc1ccc(NC(=O)Nc2ccc3c(c2)N(C)C(=O)CS3)cc1	4	/	113
Cc1sc2nc(CC#N)[nH]c(=O)c2c1C	-42	1	91
COc1ccc(CNC(=O)CN2C(=O)C(C)=C(c3ccc(C)cc3)S2(=O)=O)cc1	11	-23	99
Nc1nc(SCC(=O)N2CCNC2=O)nc2sc3c(c12)CCCCC3	2	-34	74
COC(=O)C1=C(C)N=c2s/c(=C/c3ccc(OC)c(OC)c3)c(=O)n2C1c1ccc(OC(C)=O)cc1 (centres undefined)	/	-6	/
O=C(NCC1COc2ccccc2O1)Nc1ccc(NC(=O)NCC2COc3ccccc3O2)cc1 (centres undefined)	19	-35	71
SMILES	S aureus helic	HCMV NEC inh	Sa growth 42C
O=C(Nc1ccc2snnc2c1)NC1CC1	-4	48*	84
CCC1(c2cccc(OC(=O)Nc3ccc(OC(F)(F)F)cc3)c2)CCCCN(C)C1=O (centres undefined)	/	-12	4.2*
Cc1ccc(CSc2nc(-c3cccs3)ccc2C#N)cc1	/	-30	99
CCc1ccc2oc(-c3ccccc3)cc(=NCc3cccnc3)c2c1	48*	/	96
CCN1/C(=C/C=C2\SC(=S)N(C)C2=O)Oc2ccccc21	-14	-50	88
COC(CN(Cc1nc(N)nc(Nc2ccc(C)cc2)n1)Cc1nc(N)nc(Nc2ccc(C)cc2)n1)OC	1	-5	109
O=S1(=O)CCn2c(ncnc2=Nc2cccc(C(F)(F)F)c2)N1	-11	-29	96
O=C(CSCc1ccccc1)N1CCN(c2ncccn2)CC1	16	7	87
Cc1sc2nc[nH]c(=S)c2c1-c1ccccc1	11	-20	-0.5*
CCc1ccc(NC(=O)CC2C(=O)OCCN2CC)cc1 (centres undefined)	/	2	47
Cc1cccc(CNC(=O)Cc2c(C)n[nH]c2C)c1	/	-19	/
COc1ccc(C(=O)Oc2c(Cl)cc(C=C3C(=O)NC(=O)NC3=O)cc2OC)cc1	/	49*	/
COc1cc(/C=C2/C(=O)N(c3ccccc3)N=C2C)ccc1OCCOCCOc1ccc(C)cc1	/	-14	/
CCOC(=O)N1CCC(NC(=O)C2CCN(c3ncnc4c3sc3cccc(F)c34)CC2)CC1	-4	53*	96
CCOC(=O)c1ccc2c(c1)C(=O)N(c1ccccc1OC)C2=O	18	-64	108
COc1cc(C=C2C(=O)NC(=O)NC2=O)ccc1OCc1ccccc1[N+](=O)[O-]	/	-11	/
NC(Sc1nc(=O)n(C2CCCCC2)c2c1CCC2)c1cccc2ccccc12 (centres undefined)	/	-7	/
Nc1ccn([C@@H]2O[C@H](CO)[C@@H](O)C2(F)F)c(=O)n1	/	-32	0.3*
O=C(/C=C(\O)c1ccccc1)C(=O)Nc1cccc(F)c1	20	-26	-0.6*
O=C(/C=C/c1ccco1)Nc1ccc(Br)cc1	16	28	104
